Vif-A3G inh = Vif-A3G binding inhibition. HeLa A3G-eYFP + Vif (tagged APOBEC3G with the HIV-1 protein that degrades it), YFP fluorescence, overnight. 410,000 compounds, 0.076% hits. Potency, µM (highest dose often 46.1 µM), inactives show at the top dose activity, negative = active, usual class: inhibitors; also: % is scaled to controls: 0 for no effect and ±100 for the full control effect; nearly all actives have a fitted effect of over 60% in size
Target sequence (Q9HC16 whole entry, looked up): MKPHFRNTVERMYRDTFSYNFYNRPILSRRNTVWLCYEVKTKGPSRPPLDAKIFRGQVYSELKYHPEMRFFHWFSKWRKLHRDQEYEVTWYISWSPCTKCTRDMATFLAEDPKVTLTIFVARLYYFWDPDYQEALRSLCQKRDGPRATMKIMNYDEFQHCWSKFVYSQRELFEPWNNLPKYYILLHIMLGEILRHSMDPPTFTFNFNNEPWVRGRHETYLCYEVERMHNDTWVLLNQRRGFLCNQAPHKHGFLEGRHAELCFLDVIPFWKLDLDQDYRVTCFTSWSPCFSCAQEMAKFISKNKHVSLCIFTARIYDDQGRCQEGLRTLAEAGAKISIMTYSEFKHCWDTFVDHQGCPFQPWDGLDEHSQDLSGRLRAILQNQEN
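HeLa cells stably expressing Vif and C-terminally eYFP-tagged A3G, seeded overnight at 37 deg C, then exposed to compound by pintool overnight at 37 deg C. Rise in yellow fluorescence (Ex 488/Em 500-530, Acumen) marks blocked Vif-driven A3G degradation.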
Epigenetic reg = derepresses silenced GFP reporter in murine cells | murine LDR cells, GFP reporter derepression, 30 h | Potency, µM (doses to about 53.9 µM), for the others: at the highest dose GFP activation, most hits filed as activators | 280,000 compounds, 0.2% hits | AID 1865; also: % of control where 0% means no effect; nearly all actives have a fitted effect of over 60% in size
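GFP-positive cell count by laser-scanning cytometry (objects 20–120 um) after 30 h, 37 C compound exposure of murine LDR cells; reporter is CMV-GFP integrated at a silenced locus, inducible by HDAC or DNMT inhibitors.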
PINK1 expr mod = PINK1 expression modulation. Potency, µM (top dose mostly 76.6 µM), without a hit: top-dose activation (PINK1 increase), most hits filed as activators. AID 624263. PINK1 immunofluorescence, high-content cytometry, 24 h. 410,000 compounds, 0.2% hits; active = well fitted activation curve with a large enough effect; inconclusive = small, poorly fitted or top-dose-only effect; cell line not stated here; also: % of control where 0% means no effect; nearly all actives have a fitted effect of over 65% in size
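PINK1 protein level read as immunofluorescence by microplate cytometer in a fixed, stained stable cell line after 24 h exposure to five compound concentrations, with CCCP as control.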
Vif-A3F inh = Vif-A3F binding inhibition | HeLa A3F-eYFP + Vif (tagged APOBEC3F with the HIV-1 protein that degrades it), YFP fluorescence increase | 390,000 compounds, 0.2% hits | Potency, µM (top dose mostly 46.1 µM), for the others: top-dose activity, negative = active | AID 602313; also: % of control where 0% means no effect; nearly all actives have a fitted effect of over 65% in size
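Fluorescence increase (Ex 488/Em 500-530) after overnight compound treatment at 37 deg C flags inhibition of Vif-driven A3F-eYFP loss in stable HeLa A3F-eYFP/Vif cells seeded overnight beforehand.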
* hit, by the source's call; i = inactive; ? = inconclusive; / = not tested or not shown; ! = not confirmed by another sample. An excerpt weighted towards active compounds, which were near 0.52% of everything screened. Unless noted, calls follow the shape of the dose curve; as a rule, active = well fitted curve in the direction sought with a large enough effect; inconclusive = small, poorly fitted or top-dose-only effect, or another doubt; inactive = no such curve, though single readings can be large; an effect the other way counts as inactive or inconclusive. Potency is read from the fitted curve at half-maximal effect.

SMILES	Vif-A3G inh	Epigenetic reg	PINK1 expr mod	Vif-A3F inh
Cn1ccc(C(=O)NCC2CCC3(CCN(Cc4ccc(F)cc4F)CC3)O2)n1 (stereo not given)	/	/	0%	/
CCC1(C2CCN(C(=O)c3ccccc3C(C)=O)CC2)NC(=O)N(CCc2scnc2C)C1=O (stereo not given)	/	/	0%	/
CCCSc1nnc(NC(=O)Nc2ccccc2)s1	1%	0%	45µM*	-2%
COc1ccc2c(c1OC)C(=O)N(c1cccc(C(F)(F)F)c1)C2	-2%	0%	3.2µM*	-12%
CCCCCCc1cc2cc(S(=O)(=O)c3ccc(F)cc3)c(=O)oc2cc1O	-6%	1%	40µM*	3%
COc1ccc(OC)c(CN2CCOc3ccc(CN4CCC(O)(c5cccnc5)CC4)cc3C2)c1	/	/	-1%	/
Cc1ccc(-c2nc(Nc3cccc(C)c3)sc2CC(=O)O)cc1	-21%	1%	11%	?
Cc1cccc2cc(C#N)c(SCC(=O)N3CC(=O)Nc4ccccc43)nc12	?	20µM*	4%	?
COc1ccc(-c2c[n+]3c4n2CCCCC4=C(c2ccc(Br)cc2)C3)cc1	0%	6%	?	-15%
Cc1c(C(=O)NCc2cccc(F)c2)sc2ncnc(NCC3CCCO3)c12 (stereo not given)	/	/	0%	/
COc1cc2c(cc1NC(=O)COc1ccccc1OC)oc1ccccc12	1%	-5%	14µM*	6%
CSc1ncccc1C(=O)NCC1Cc2cc(-c3cnccn3)ccc2O1 (stereo not given)	/	/	-1%	/
CCCCCCc1cc2cc(-c3nnc(-c4ccccc4OC)o3)c(=O)oc2cc1O	13µM*	?	?	?
O=C(NC1CCN(Cc2ccccc2)C1)c1cnn(-c2ncc3c(n2)-c2ccccc2CC3)c1C1CC1 (stereo not given)	/	/	1%	/
Cc1ccc[n+](CC2OCc3ccccc3CO2)c1	4%	-1%	0%	7%
O=C(C[n+]1cc(Br)cc2ccccc21)c1ccc(O)c(O)c1	2%	/	6%	/
C[n+]1ccc(/C=C/c2ccc(F)cc2)c2ccccc21	8%	/	?	/
COc1cc(=O)n2c(c1C(=O)N(C)Cc1cscn1)CCN(C(=O)c1ccc(C)c(C)c1)CC2	/	/	1%	/
Fc1ccc(C2=NN(c3ccccc3)C(c3ccco3)C2)cc1 (stereo not given)	-5%	-1%	15%	-2%
OCCCn1c(C2CCCN2c2nc(-c3ccc(Cl)cc3)cs2)nc2cc(Cl)c(N3CCCCC3)cc21 (stereo not given)	-6%	/	8%	?
CCCSc1nnc(NC(=O)Nc2ccc(C)cc2)s1	2%	-1%	3%	15%
CN(C)c1ccc(C2C=C(c3ccccc3)Nc3nnnn32)cc1 (stereo not given)	?	9%	4%	25µM*
Cc1ccc2nc(/C(C#N)=C\c3ccc(N4CCOCC4)o3)[nH]c2c1	?	14µM*	11µM*	-15%
COc1ccccc1N=C1NC(=O)/C(=C/c2ccc(N(C)C)cc2)S1	4µM*	/	3%	8.9µM*
CCCN1CCc2c(sc(NC(=S)NC(=O)c3ccccc3)c2C#N)C1	-30%	?	3%	25µM*
SMILES	Vif-A3G inh	Epigenetic reg	PINK1 expr mod	Vif-A3F inh
CCOC(=O)/C=c1/s/c(=C\c2c(OC)ccc3ccccc23)c(=O)n1CC(=O)NCC1CCCO1 (stereo not given)	11µM*	/	3%	?
COc1ccc(/C(O)=C/c2nc3ccccc3n(-c3ccccc3)c2=O)cc1	-10%	25µM*	?	?
N#C/C(=C/c1ccc(N2CCCCC2)o1)c1cccc(F)c1	?	6.3µM*	7.1µM*	10µM*
O=C(O)Cc1sc(NC2CCCCC2)nc1-c1ccc(Cl)cc1	-27%	/	5%	25µM*
O=C(c1cccc(N2CCCC2=O)c1)N1CCC(Oc2cccc(CN3CCN(c4ccccn4)CC3)c2)CC1	/	/	0%	/
CC(=O)C12CCCCC1CC1[C@@H]3CC(C)C4=CC(=O)CC[C@]4(C)C3CC[C@@]12C (stereo not given in full)	0%	/	16µM*	2%
O=C1N=C(N2CCOCC2)S/C1=C/c1ccc(-c2ccccc2Cl)o1	2%	-1%	2%	5%
Cc1ccccc1NC(=O)c1cc(C(=O)c2cc(Cl)ccc2O)cn(-c2ccccc2C)c1=O	0%	-1%	16µM*	-12%
Cc1ccc(C)c2nc3sc(C(=O)N4CCOCC4)c(N)c3cc12	10µM*	0%	2%	?
CCOC(=O)c1c(NC(=O)CC2Nc3ccccc3NC2=O)sc(C)c1C (stereo not given)	0%	?	13µM*	?
Cn1cccc1/C=C1\CCC/C(=C\c2cccn2C)C1=O	?	13µM*	12%	?
COc1ccc(-c2ccc(-c3noc(C)n3)c(OC)n2)cc1	3%	-1%	16µM*	-11%
COc1ccccc1-c1ccnc(-n2ncc(C(=O)NC(c3cccnc3)C(F)(F)F)c2C)n1 (stereo not given)	/	/	6%	/
COc1ccccc1CN1CCC(n2cc(C(=O)N3CCCCC3)nn2)CC1	/	/	0%	/
Cc1nc2ccccc2nc1CN1CCOc2ccc(C3(O)CCN(c4ccccc4F)CC3)cc2C1	/	/	1%	/
COc1ccc2c(c1OC)C(=O)N(c1cccc(C)c1)C2	1%	1%	0%	-3%
O=S(=O)(Nc1cc(Cl)ccc1-n1cncn1)c1cc(Br)ccc1Br	-8%	/	16µM*	2%
COc1cc(C2C3CN(C)CC=C3C(C#N)=C(N)C2(C#N)C#N)ccc1OC(C)C (stereo not given)	-1%	-1%	40µM*	-1%
COc1cc(-c2cc(O)c(-c3ccc4ccccc4n3)c(=O)[nH]2)cc(OC)c1OC	10µM*	/	25%	11µM*
CCOCCCNc1nc2c(C)cccn2c(=O)c1/C=C1\SC(=S)N(C(C)CC)C1=O (stereo not given)	?	3.2µM*	14%	i
Cc1cnc(SCc2ccccn2)nc1C1CCCN(C(=O)c2ccc3c(c2)OCCO3)C1 (stereo not given)	/	/	0%	/
COc1ccc(N/C=C/C(=O)c2ccccc2)cc1	-5%	/	2%	-18%
Cc1nc2cc(OC3(C)CCN(Cc4ccc(OC(F)(F)F)cc4)C3)ccc2s1 (stereo not given)	-5%	/	45µM*	/
CN1CCN(Cc2c(O)ccc3occ(C(=O)c4ccccc4)c23)CC1	-1%	-6%	-1%	2%
O=C(c1cnn2cccnc12)N1CCOc2ccc(C(O)C(c3ccccc3)c3ccccc3)cc2C1 (stereo not given)	/	/	1%	/
COc1cc(OC)c(NC(=O)N2CC=C(c3c[nH]c4ccccc34)CC2)cc1Cl	?	?	5%	?
Cc1ccccc1N(C)S(=O)(=O)c1nnc(NC(=O)C(C)C)s1	4%	22µM*	1%	1%
COc1ccc(NC(=O)c2cccc(NC(=O)C(C)C)c2)c([N+](=O)[O-])c1	1%	-1%	15%	-3%
